# Compound activity as filed in PubChem BioAssay.
# hgDAF12 agonist: activates the H. glycines DAF-12 receptor ligand-binding domain | HEK293 GAL4-hgDAF12 UAS-luciferase reporter, agonist luminescence; normalized to butyrate control | activation, % at 6.8 µM | 1.8% of 370,000 active;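 active = activation above a cutoff set at the mean of all screened compounds plus 3 SD, cut at about 10% in these data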;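 note: 0% = DMSO wells and 100% = sodium butyrate wells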
# hcDAF-12 act: activators of H. contortus DAF-12 nuclear receptor | HEK293 hcDAF-12 lit1-tk-luc reporter, luminescence; 0% DMSO, 100% Δ7-dafachronic acid | activation, % at 6.8 µM | 1.4% of 370,000 active | AID 652067;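 active = activation above the mean of all tested compounds plus 3 SD, cut at about 5.5% in these data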;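 note: 100% = response to 3 µM Δ7-dafachronic acid high control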
# ssDAF-12 act: activators of S. stercoralis DAF-12 nuclear receptor | HEK293 ssDAF-12/GRIP1 lit1-tk-luc reporter, luminescence; % of 3 µM dafachronic acid response | activation, % at 6.8 µM | 1% of 370,000 active | AID 652126;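 active = activation above the mean over all tested compounds plus 3 SD, cut at about 0.9% in these data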;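 note: 0% = DMSO-only wells and 100% = 3 µM delta7-dafachronic acid wells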
# DAX1 inh-1: blocks DAX1 repression of SF-1 activated StAR promoter. inhibition, % at 6.8 µM. 1.1% of 370,000 active. HEK293T StAR-luciferase reporter, SF-1/DAX-1 repression relief;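 active = inhibition above the mean over all tested compounds plus 3 SD, cut at about 3.6% in these data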;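 note: 0% = DAX-1 cells with DMSO and 100% = cells lacking DAX-1 with DMSO; higher inhibition means more luminescence from relief of DAX-1 repression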
# DAX1 inh-2: inhibits human nuclear receptor DAX1; 0.99% of 340,000 active; AID 504766; P51843; inhibition, % at 6.75 µM; HEK293 Gal4-DAX1 luciferase reporter, luminescence;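 active = inhibition above the mean over all tested compounds plus 3 SD, cut at about 4.2% in these data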;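 note: 0% = DAX1-transfected cells with DMSO and 100% = empty-vector control cells with DMSO; inhibition shows as a rise in luminescence from relieved DAX1 repression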
# Target sequence (P51843 207-470 limits assumed): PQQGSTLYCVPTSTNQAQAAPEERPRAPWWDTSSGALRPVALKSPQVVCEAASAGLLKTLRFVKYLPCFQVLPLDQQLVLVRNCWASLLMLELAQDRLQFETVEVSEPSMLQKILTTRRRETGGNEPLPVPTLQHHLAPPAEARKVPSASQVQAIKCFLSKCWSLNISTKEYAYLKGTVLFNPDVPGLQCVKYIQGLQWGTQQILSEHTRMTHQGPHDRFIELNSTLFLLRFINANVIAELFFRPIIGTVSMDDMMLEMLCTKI
# SMARCA2 act: increases SMARCA2 function in MMTV reporter cells; 1% of 370,000 active; MG213 cells, MMTV-luciferase reporter, dexamethasone, overnight; AID 652017; activation, % at 9.1 µM; in the data active = activation above about 7.8%;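 note: 0% = vehicle wells and 100% = reference activator wells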
# LXRb hcDAF ctr: LXR-beta agonism as hcDAF-12 counter-screen. HEK293 Gal4-LXR tk-luc reporter, luminescence, 24 h; normalized: DMSO 0%, positive control 100%. AID 743027. shares compounds with hcDAF-12 act. 3,400 tested, under 10 active. activation, % at 6.8 µM;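 active = mean percent activation of the reporter above a cutoff set as the average over tested compounds plus their standard deviation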
# hcDAF12 ag: hcDAF-12 agonism, confirmation assay; shares compounds with hcDAF-12 act; HEK293 hcDAF-12 lit1-tk-luc reporter, luminescence; % of Δ7-dafachronic acid response; activation, % at 6.8 µM; 61% of 3,400 active;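 active = mean activation across triplicate tests above the threshold derived from the earlier primary screen, cut at about 5.5% in these data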;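 note: 0% = DMSO only wells and 100% = 3 µM Δ7-dafachronic acid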
# The depositor's hits bear a star; / = no result given. The list is not random: actives were taken first. Their share in the collection is about 4.8%.
SMILES,hgDAF12 agonist,hcDAF-12 act,ssDAF-12 act,DAX1 inh-1,DAX1 inh-2,SMARCA2 act,LXRb hcDAF ctr,hcDAF12 ag
Cc1cc(C)cc(N=Cc2[nH]c3ccc(Br)c(Cl)c3c2O)c1,-3.1,35.4*,-0.4,-0.6,-1.0,-1.8,-0.3,-0.6
Cc1ccc(NCc2nc3ccccc3n2C)cc1C,13.2*,13.0*,1.7*,3.1,3.3,6.1,1.0,8.2*
Cc1ccc(Nc2nc(N/N=C/c3c[nH]c4ccccc34)nc(N3CCOCC3)n2)cc1,1.1,7.5*,1.1*,0.3,-0.7,3.1,-0.5,-1.3
c1ccc(NCc2cccnc2)cc1,-0.4,-0.5,0.1,0.5,2.1,0.0,/,/
O=C(NC1CCCCN(Cc2ccc(Cl)cc2)C1=O)c1cccc(F)c1 (stereo unspecified),-0.2,-2.4,-1.1,-1.3,/,-1.9,/,/
Cn1c(CC(=O)Nc2ccccc2)cc2ccccc21,9.1,9.9*,1.0*,-0.4,0.6,2.3,0.2,7.6*
COC(=O)C(C)Nc1cccc(Br)c1 (stereo unspecified),-0.9,-0.3,-1.7,0.5,-0.5,-0.9,/,/
O=C(C[C@H]1C[C@H](C(=O)N2CCOCC2)[C@@]2(CCC3CCCC3)c3[nH]c4cc(-c5ccco5)ccc4c3CCN2C1=O)NCCC1=CCCCC1,/,/,/,/,-0.5,/,/,/
CC1(C)CC(=O)N(CC(=O)NCc2ccccc2)c2ccccc2S1(=O)=O,1.1,13.7*,-1.5,-0.1,-0.4,-1.5,-0.3,0.6
COc1cccc(/C=N/NC(=O)CN(C2=NS(=O)(=O)c3ccccc32)c2ccccc2)c1,-0.7,-1.9,-1.9,-0.1,0.6,-0.4,/,/
CC(C)OCCCNC(=O)C1CCC(CNS(=O)(=O)c2ccccc2)CC1 (stereo unspecified),-2.5,-0.3,0.6,-0.5,-0.3,-1.0,/,/
Cc1onc(-c2c(Cl)cccc2Cl)c1NC(=O)N1CCSCC1,10.6*,8.0*,1.8*,3.5,4.2*,7.0,-0.2,0.3
Cc1cccc(-c2cccc3c4c([nH]c23)[C@@H]2C[C@H](N(C)C(=O)c3ccco3)[C@H]([C@H](C)O)CN2CC4)c1,1.0,-0.8,-0.2,-0.2,/,1.0,/,/
CCn1nc2cc(C(=O)NCCc3cccs3)ccc2c1OC,7.7,8.1*,0.0,2.3,4.6*,5.3,1.4,5.7*
O=c1[nH]c(N/N=C/c2ccccc2)nc2ccccc12,6.8,2.9,-0.1,3.6,-0.1,3.2,/,/
O=C(Nc1ccc(N2CCCCC2)cc1)c1ccc([N+](=O)[O-])o1,8.4,7.2*,0.7,-0.4,-0.3,3.4,0.9,5.2
CCOC(=O)[C@@]12CCCC3=C1N(CCC3)C(=O)[C@H]2CC(=O)NCc1ccc(OC)c(OC)c1,-1.5,-2.5,-0.9,-0.7,/,-3.2,/,/
Clc1ccccc1-c1cc2nc(NCCCn3ccnc3)ccn2n1,8.2,7.2*,-0.4,1.4,/,-0.2,0.5,3.3
Clc1nc(-c2ccccn2)nc2scc(-c3ccccc3)c12,14.4*,11.6*,0.4,2.2,1.1,3.6,1.2,6.6*
Cc1c(C(O)(c2ccccc2)c2ccccc2)[n+]2ccccc2n1C,-2.1,-1.4,-1.3,/,/,/,/,/
C/C(=N\NC(=S)Nc1ccc(C)c(C)c1)c1ccc(N2CCOCC2)cc1,3.4,6.9*,-0.2,0.1,0.2,1.1,-0.2,2.3
Cc1c(C(=O)NC2CCN(Cc3ccccc3)C2)oc2c(Cl)cccc12 (stereo unspecified),-0.9,7.0*,-0.6,0.3,0.1,0.8,-0.3,2.1
COC(=O)C1CCCN(C(=O)C2CCN(S(=O)(=O)c3cccs3)CC2)C1 (stereo unspecified),-1.5,-3.5,-1.7,-0.3,/,3.5,/,/
O=C(Nc1nc2ncccn2c1-c1ccc(C(F)(F)F)cc1)c1ccccc1,2.9,0.5,-0.6,-1.1,/,-2.6,/,/
Cc1cccc(/C(N)=N/OC(=O)c2cccc3ccccc23)c1,4.8,7.0*,0.9*,2.5,2.1,0.1,0.3,6.3*
SMILES,hgDAF12 agonist,hcDAF-12 act,ssDAF-12 act,DAX1 inh-1,DAX1 inh-2,SMARCA2 act,LXRb hcDAF ctr,hcDAF12 ag
C=CCNc1cccc2c1S(=O)(=O)N[C@H](CC(C)C)CO2,0.1,-0.5,-1.7,-0.8,/,1.9,/,/
Oc1[nH]c2ccccc2c1N=Nc1c(F)c(F)c(Cl)c(F)c1F,0.0,1.4,-1.0,0.6,0.9,-2.4,/,/
COc1ccc(NC(=O)[C@@]2(CC(=O)O)CC(/C=C/c3ccccc3)=NO2)cc1,0.7,7.9*,-0.5,0.2,0.9,-0.9,-0.1,1.3
COCCCNC(=O)CCC(=O)NNc1nc2ccccc2c2nc(C)nn12,1.4,7.2*,-0.1,0.3,1.1,-4.9,-0.1,3.3
CCCc1c(C(=O)NNc2ccccc2OC)cnn1-c1ccccc1,1.6,-1.3,-1.4,0.0,-0.2,-0.2,/,/
Cc1ccc(-c2cc(-c3nnc(SCC(=O)N4c5ccccc5Sc5ccc(Cl)cc54)n3N)[nH]n2)cc1,5.9,-0.3,-2.0,0.8,/,-1.0,/,/
O=C(CSc1cccc[n+]1[O-])Nc1cc([N+](=O)[O-])ccc1Cl,2.5,-1.2,-0.5,-0.1,0.1,0.9,/,/
CCCCON1C(=O)c2cccc3cccc(c23)C1=O,2.8,9.6*,0.4,0.3,0.5,0.6,0.2,7.4*
Cc1ccc2sc(NC(=O)CSc3nc(C)cc(C)c3C#N)nc2c1,11.9*,10.7*,0.9*,4.0*,0.7,4.7,1.4,10.5*
CC1(C(=O)NCC2CC2)CCN1C(=O)C/C=C/c1ccccc1 (stereo unspecified),1.1,-2.9,-0.8,0.2,/,-2.1,/,/
Clc1ccc(-n2c(SCc3cccc4ccccc34)nnc2-c2cccnc2)cc1,-2.0,-4.5,-1.3,-0.4,/,3.1,/,/
Cc1cc(C)n(CCC(=O)N2CCc3ccccc32)n1,-1.1,6.9*,0.3,0.1,0.7,-1.3,-0.2,4.0
O=C(O)c1ccc(-c2ccccc2)[nH]1,-2.1,0.6,-0.1,-0.3,1.8,1.2,/,/
O=C(NCCC1=CCCCC1)c1ccc(=O)oc1,-0.5,-1.5,-1.7,0.2,0.1,-4.2,/,/
O=C(c1ccc(-c2nc3ccccc3s2)o1)N1CCN(c2ccccc2O)CC1,2.8,6.8*,-0.5,0.2,-0.7,-0.3,-0.1,4.0
CCCCN1C(=O)c2ccccc2NC1c1ccc(OC)c(COc2ccc(NC(C)=O)cc2)c1 (stereo unspecified),2.3,-1.7,-1.6,/,/,/,/,/
